In test [1] the target is Lysosomal acid glucosylceramidase (Homo sapiens) (UniProt P04062). Briefly: Glucocerebrosidase-p2 (AID 348; in the data active = potency below about 10 µM; also: potency is read from the fitted curve at half-maximal effect). The following applies: purified GBA, blue fluorogenic substrate, 40 min. The gist of the method: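 Compounds titrated from 0.6 nM upwards against 0.2 nM enzyme in pH 5.9 citric acid/KH2PO4, taurocholate, tween-20; blue fluorogenic substrate 80 uM, 40 min room temperature, stopped and read Ex 365/Em 440 for AC50.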

Test [2] can be described thus: AP1 Signaling Pathway (AID 357; active = well fitted curve in either direction with a large enough effect, not every such curve was filed as active;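 also: ME-180 reporter cells stimulated with EGF at its EC50 level; % is scaled to controls: 0 for no effect and ±100 for the full control effect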). Particulars: ME-180 AP-1-bla reporter, EGF-induced, beta-lactamase ratio, 5 h; at 7.69 µM (top of the series) unless noted. The gist of the method: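 Modulation of EGF-driven AP-1 transcription was assessed with a beta-lactamase reporter in ME-180 cells. Compound and EC50 EGF were co-incubated 5 hours at 37 °C before 2.5-hour CCF4 loading at room temperature and dual-emission reading.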

The target of test [3] is Cytochrome P450 1A2 (Homo sapiens) (UniProt P05177). Briefly: p450-cyp1a2 (AID 410; calls by dose curve; also: potency is read from the fitted curve at half-maximal effect). Particulars: recombinant CYP1A2, luciferin-ME demethylation, luminescence; series mostly up to 57 µM. The gist of the method: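 Human CYP1A2 (20nM) demethylated Luciferin-ME at its Km (100uM) in 100mM KPO4. After 10 min compound preincubation, NADPH regeneration ran the reaction 60 min at room temperature. Luciferin was read by luminescence, normalized to 57 uM furafylline.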

A short description of test [4]: NFAT Signaling Pathway (AID 444; active = well fitted curve in either direction with a large enough effect, not every such curve was filed as active;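 also: carbachol stimulus at about its EC50 of 1 µM final; % is scaled to controls: 0 for no effect and ±100 for the full control effect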). The following applies: Jurkat NFAT-bla M1, carbachol, beta-lactamase ratio, 5 h; at 7.69 µM (top of the series) unless noted. The gist of the method: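 Jurkat cells with NFAT-driven β-lactamase reporter and co-expressed M1 receptor, stimulated with carbachol (final 1 uM, ~EC50), compound titration, 5 h at 37 °C. CCF4 loaded 1 h at RT; 460/530 nm ratio gave %activity and AC50.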

The nature of test [5]: Stat Signaling Pathway (AID 446; active = well fitted curve in either direction with a large enough effect, not every such curve was filed as active;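 also: ME-180 cervical cancer cells given 40 pM IL-6 alongside compound; SIE-controlled beta-lactamase reporter measured as 460/530 nm FRET emission ratio; % is scaled to controls: 0 for no effect and ±100 for the full control effect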). The following applies: ME-180 SIE beta-lactamase reporter, IL-6 stimulated, 5 h; at 7.69 µM (top of the series) unless noted. The gist of the method:
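Screening format detects activators and inhibitors alike: ME-180 SIE-bla cells stimulated at 40 pM IL-6 for 5 hrs with compound, then dual-emission beta-lactamase read at 405 nm excitation.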

Test [6] addresses Glucocorticoid receptor (Homo sapiens) (UniProt P04150). Briefly: GR-GFP Redistribution (AID 450;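 active = compounds whose dose series gives a full or clear partial fitted curve of increased nuclear translocation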; also: potency is read from the fitted curve at half-maximal effect). Particulars: U2OS GR-GFP nuclear translocation, laser cytometry, 2 h.
Test [7] has the same target. Description: GR-EFC Redistribution (AID 451; calls by dose curve; also: potency is read from the fitted curve at half-maximal effect). The following applies: CHO-K1 GR-EFC translocation, beta-gal luminescence, 2 h. The gist of the method:
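CHO-K1 cells expressing nuclear EA and GR-ED fragments of b-gal; compounds titrated up to 46 uM final, 2 h at 37 C. GR nuclear translocation read as complemented b-gal luminescence after 1 h RT detection.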

In test [8] the target is Mitogen-activated protein kinase 10 (Mus musculus) (UniProt Q61831). Briefly: JNK3 AlphaScreen Assay (AID 530; active = well fitted curve in either direction with a large enough effect, not every such curve was filed as active;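 also: kinase came from lysate of stimulated human HepG2 cells; signal reports phosphorylation of biotinylated GST-cJun 1-79 at Ser73 with 10 µM ATP; % is scaled to controls: 0 for no effect and ±100 for the full control effect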). The following applies: JNK3 lysate, c-Jun phosphorylation; series mostly up to 57.1 µM. The gist of the method: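 qHTS format: compounds tested as titrations against IL-1beta/TNF-alpha-activated HepG2 lysate JNK3 with biotin-GST-cJun substrate and 10 uM ATP at room temperature. Loss of anti-phospho-cJun AlphaScreen signal indicates inhibition.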

Test [9] has as its target Cytochrome P450 3A4 (Homo sapiens) (UniProt P08684). Description: qHTS Assay for Activators of Cytochrome P450 3A4 (AID 885). Also: nearly all actives have a fitted effect of over 65% in size. Particulars: recombinant CYP3A4, Luciferin-PPXE luminescence, 60 min; series mostly up to 57.1 µM. The gist of the method:
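Steps: enzyme/substrate mix dispensed; compound added, 10 min RT; NADPH regeneration solution added, 60 min RT; luciferin detection buffer stops reaction; 20 min later luminescence measured.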
A general note: In qHTS, concentration-response curves come from the screen itself.

For test [10], the target named is Dual specificity protein kinase CLK4 (Homo sapiens) (UniProt Q9HAZ1). Description: qHTS Assay for Inhibitors of CDC-like Kinase 4 (Kinase-Glo Assay) (AID 1770). Also: nearly all actives have a fitted effect of over 65% in size. Also: potency is read from the fitted curve at half-maximal effect. The following applies: recombinant Clk4, Kinase-Glo ATP depletion luminescence; series mostly up to 66.7 µM. The gist of the method:
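25 nM Clk4 with 100 uM RS repeat peptide and 1 uM ATP (final) in Tris pH7.5, 10 mM MgCl2, 4.5 h at room temperature. Remaining ATP measured by Kinase-Glo luciferase luminescence.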

The target is the same in test [11]. Briefly: qHTS Assay for Inhibitors of CDC-like Kinase 4 (ADP-FP Assay) (AID 1795). Also: nearly all actives have a fitted effect of over 60% in size. Also: potency is read from the fitted curve at half-maximal effect. The following applies: Transcreener ADP fluorescence polarization; series mostly up to 50 µM. The gist of the method: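 Recombinant Clk4 (6.25 nM) phosphorylated 100 uM RS repeat peptide with 1 uM ATP in 25 mM Tris pH 7.5, 10 mM MgCl2, 0.5 mM EGTA, 2.5 mM DTT, 0.01% Triton X-100 for 1 h. ADP was detected by Transcreener ADP2 competitive fluorescence polarization after 30 min at room temperature.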

For test [12], the target named is Ubiquitin carboxyl-terminal hydrolase 1 (Homo sapiens) (UniProt O94782). Description: Inhibitors of USP1/UAF1: Pilot qHTS (AID 504865).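 Also: rhodamine fluorescence freed from ubiquitin-rhodamine substrate followed over time; top concentration of the series differs between compounds; % is scaled to controls: 0 for no effect and ±100 for the full control effect; nearly all actives have a fitted effect of over 35% in size.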 Particulars: purified USP1/UAF1, Ub-rhodamine cleavage fluorescence; series mostly up to 54.9 µM. The gist of the method: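 USP1/UAF1 complex at 1 nM preincubated 15 min at room temperature with compound, then Ub-Rho substrate added at 150 nM final. Fluorescence (480/540 nm) read kinetically in 50 mM HEPES pH 7.8, 0.5 mM EDTA, 1 mM TCEP, 0.1 mg/ml BSA, 0.01% Tween-20.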

Test [13] can be described thus: Primary qHTS for small molecule stabilizers of the endoplasmic reticulum resident proteome: Secreted ER Calcium Modulated Protein (SERCaMP) assay (AID 1508630). Also: % is scaled to controls: 0 for no effect and ±100 for the full control effect. The following applies: SH-SY5Y GLuc-SERCaMP (Gaussia luciferase released on ER calcium loss) secretion, thapsigargin, luminescence; series mostly up to 38.4 µM. The gist of the method:
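GLuc-SERCaMP-expressing SH-SY5Y cells, pretreated 16 h with compound, are challenged with thapsigargin to empty ER calcium stores; after 4 h, coelenterazine is added directly to the medium and luminescence is imaged.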

In test [14] the target is 3',5'-cyclic-AMP phosphodiesterase 4B (Homo sapiens) (UniProt Q07343). Briefly: qHTS Assay for Inhibitors of PDE-IV (AID 607; active = well fitted activation curve with a large enough effect in the main read-out, with a control signal flat, not every such curve was filed as active; also: % of control where 0% means no effect). The following applies: HEK293 ACTOne CNG channel cells, membrane potential fluorescence; series mostly up to 22.9 µM. The gist of the method:
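The readout is membrane depolarisation from a cAMP-sensing CNG channel, detected with a potential dye at ex 535/em 590. Cells were HEK293-derived (endogenous PDE-IV) at 1000 cells/well, titrated up to 22.9 uM final.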

Test [15] deals with Cytochrome P450 2C9 (Homo sapiens) (UniProt P11712). Description: qHTS Assay for Inhibitors and Substrates of Cytochrome P450 2C9 (AID 883). Also: % is scaled to controls: 0 for no effect and ±100 for the full control effect; nearly all actives have a fitted effect of over 60% in size. The following applies: recombinant CYP2C9, luciferin-H luminescence, 60 min; series mostly up to 57.1 µM. The gist of the method: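 Signal: luciferase luminescence reporting luciferin produced by CYP2C9. Conditions: 10nM enzyme, Luciferin-H 100uM at KM, 25mM KPO4, 37C, 60 min NADPH-driven reaction. Reference: 57uM sulphaphenazole as 100% inhibition.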

Test [16] has as its target Cytochrome P450 3A4 (Homo sapiens) (UniProt P08684). Briefly: qHTS Assay for Inhibitors and Substrates of Cytochrome P450 3A4 (AID 884). Also: nearly all actives have a fitted effect of over 50% in size. Also: potency is read from the fitted curve at half-maximal effect. The following applies: recombinant CYP3A4, Luciferin-PPXE luminescence; series mostly up to 57.1 µM. The gist of the method:
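20 nM human CYP3A4 with 25 uM Luciferin-PPXE (at KM) in 200 mM KPO4, preincubated 10 min with compound; NADPH regeneration started a 60 min RT reaction. Luciferin detected by luminescence, normalized to 57 uM ketoconazole as full inhibition.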

Test [17] addresses Cytochrome P450 2C19 (Homo sapiens) (UniProt P33261). Description: qHTS Assay for Inhibitors and Substrates of Cytochrome P450 2C19 (AID 899). Also: potency is read from the fitted curve at half-maximal effect; nearly all actives have a fitted effect of over 60% in size. The following applies: recombinant CYP2C19, luciferin-H EGE luminescence; series mostly up to 57.1 µM. The gist of the method: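 Signal comes from luciferase acting on luciferin released by CYP2C19-mediated hydroxylation of Luciferin-H EGE, 10uM (KM). Assay mix: 5nM enzyme, 50mM KPO4; 60 min at 37C with NADPH regeneration. Data normalized against 57uM ketoconazole.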

Values without a mark were called inactive. Results filed as inconclusive are left out. The source made the active and inactive calls. Unless noted, calls follow the shape of the dose curve; as a rule, active = well fitted curve in the direction sought with a large enough effect; inconclusive = small, poorly fitted or top-dose-only effect, or another doubt; inactive = no such curve, though single readings can be large; an effect the other way counts as inactive or inconclusive.

Sequence of Glucocorticoid receptor (Homo sapiens) (P04150 whole entry, looked up): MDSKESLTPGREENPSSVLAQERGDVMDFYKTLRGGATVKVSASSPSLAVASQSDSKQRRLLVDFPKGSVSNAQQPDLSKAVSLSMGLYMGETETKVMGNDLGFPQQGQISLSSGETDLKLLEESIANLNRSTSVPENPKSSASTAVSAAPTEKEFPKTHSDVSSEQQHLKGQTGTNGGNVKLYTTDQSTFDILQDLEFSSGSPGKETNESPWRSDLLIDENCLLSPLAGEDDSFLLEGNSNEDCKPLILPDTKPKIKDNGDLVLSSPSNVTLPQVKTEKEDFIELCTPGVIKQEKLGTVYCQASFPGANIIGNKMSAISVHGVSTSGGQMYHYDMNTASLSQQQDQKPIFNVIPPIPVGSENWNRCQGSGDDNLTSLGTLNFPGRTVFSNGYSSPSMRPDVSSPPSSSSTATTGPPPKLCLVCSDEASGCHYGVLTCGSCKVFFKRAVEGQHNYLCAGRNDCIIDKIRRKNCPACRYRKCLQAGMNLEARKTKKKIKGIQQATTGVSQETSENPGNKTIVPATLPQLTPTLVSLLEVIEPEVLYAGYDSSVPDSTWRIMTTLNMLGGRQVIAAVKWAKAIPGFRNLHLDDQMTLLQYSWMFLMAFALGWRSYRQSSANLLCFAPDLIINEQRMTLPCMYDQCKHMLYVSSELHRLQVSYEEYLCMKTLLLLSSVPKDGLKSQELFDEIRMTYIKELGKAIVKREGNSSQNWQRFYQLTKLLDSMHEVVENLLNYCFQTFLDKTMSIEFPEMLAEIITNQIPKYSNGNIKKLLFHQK
Sequence of Cytochrome P450 1A2 (Homo sapiens) (P05177 whole entry, looked up): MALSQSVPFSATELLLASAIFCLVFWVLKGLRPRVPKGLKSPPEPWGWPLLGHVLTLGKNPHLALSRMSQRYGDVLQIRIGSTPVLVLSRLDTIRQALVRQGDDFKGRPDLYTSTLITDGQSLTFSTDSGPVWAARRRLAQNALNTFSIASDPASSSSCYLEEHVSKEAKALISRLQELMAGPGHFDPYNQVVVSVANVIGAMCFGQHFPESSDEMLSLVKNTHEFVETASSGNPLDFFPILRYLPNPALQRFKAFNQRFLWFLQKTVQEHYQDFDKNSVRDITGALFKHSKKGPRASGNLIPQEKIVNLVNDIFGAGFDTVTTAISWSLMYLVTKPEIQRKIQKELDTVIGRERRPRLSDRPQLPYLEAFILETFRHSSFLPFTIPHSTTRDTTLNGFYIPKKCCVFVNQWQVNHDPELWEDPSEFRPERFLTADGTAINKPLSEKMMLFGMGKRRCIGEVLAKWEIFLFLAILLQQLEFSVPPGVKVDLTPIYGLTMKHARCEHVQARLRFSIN
Sequence of Lysosomal acid glucosylceramidase (Homo sapiens) (P04062 whole entry, looked up): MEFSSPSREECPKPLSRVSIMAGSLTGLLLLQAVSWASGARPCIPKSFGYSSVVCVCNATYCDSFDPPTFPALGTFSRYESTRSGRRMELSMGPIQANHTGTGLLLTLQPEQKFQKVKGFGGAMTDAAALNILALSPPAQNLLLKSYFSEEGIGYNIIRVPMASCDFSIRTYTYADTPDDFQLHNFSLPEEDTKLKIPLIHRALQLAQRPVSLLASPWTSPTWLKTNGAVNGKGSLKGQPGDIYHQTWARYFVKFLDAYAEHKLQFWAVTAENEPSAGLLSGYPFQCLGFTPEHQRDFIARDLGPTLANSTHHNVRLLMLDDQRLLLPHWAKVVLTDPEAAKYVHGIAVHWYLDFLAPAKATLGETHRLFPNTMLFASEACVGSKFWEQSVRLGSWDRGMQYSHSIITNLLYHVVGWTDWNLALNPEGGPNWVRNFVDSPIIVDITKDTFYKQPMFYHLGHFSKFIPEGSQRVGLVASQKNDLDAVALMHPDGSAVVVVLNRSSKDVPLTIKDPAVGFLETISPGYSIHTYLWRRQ
Sequence of Cytochrome P450 3A4 (Homo sapiens) (P08684 whole entry, looked up): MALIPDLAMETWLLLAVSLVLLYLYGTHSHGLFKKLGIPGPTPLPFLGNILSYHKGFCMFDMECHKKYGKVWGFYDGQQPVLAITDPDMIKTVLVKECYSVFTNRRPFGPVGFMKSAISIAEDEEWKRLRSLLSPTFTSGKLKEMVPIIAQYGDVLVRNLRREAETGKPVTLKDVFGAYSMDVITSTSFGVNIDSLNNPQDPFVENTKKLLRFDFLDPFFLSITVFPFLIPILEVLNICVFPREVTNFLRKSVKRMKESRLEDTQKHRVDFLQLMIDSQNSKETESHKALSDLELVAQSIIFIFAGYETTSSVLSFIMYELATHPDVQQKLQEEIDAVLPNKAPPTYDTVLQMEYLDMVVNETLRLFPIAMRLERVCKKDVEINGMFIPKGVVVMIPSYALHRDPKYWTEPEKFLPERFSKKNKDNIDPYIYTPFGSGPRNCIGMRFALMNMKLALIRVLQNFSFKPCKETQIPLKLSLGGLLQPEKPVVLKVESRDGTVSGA
Sequence of 3',5'-cyclic-AMP phosphodiesterase 4B (Homo sapiens) (Q07343 whole entry, looked up): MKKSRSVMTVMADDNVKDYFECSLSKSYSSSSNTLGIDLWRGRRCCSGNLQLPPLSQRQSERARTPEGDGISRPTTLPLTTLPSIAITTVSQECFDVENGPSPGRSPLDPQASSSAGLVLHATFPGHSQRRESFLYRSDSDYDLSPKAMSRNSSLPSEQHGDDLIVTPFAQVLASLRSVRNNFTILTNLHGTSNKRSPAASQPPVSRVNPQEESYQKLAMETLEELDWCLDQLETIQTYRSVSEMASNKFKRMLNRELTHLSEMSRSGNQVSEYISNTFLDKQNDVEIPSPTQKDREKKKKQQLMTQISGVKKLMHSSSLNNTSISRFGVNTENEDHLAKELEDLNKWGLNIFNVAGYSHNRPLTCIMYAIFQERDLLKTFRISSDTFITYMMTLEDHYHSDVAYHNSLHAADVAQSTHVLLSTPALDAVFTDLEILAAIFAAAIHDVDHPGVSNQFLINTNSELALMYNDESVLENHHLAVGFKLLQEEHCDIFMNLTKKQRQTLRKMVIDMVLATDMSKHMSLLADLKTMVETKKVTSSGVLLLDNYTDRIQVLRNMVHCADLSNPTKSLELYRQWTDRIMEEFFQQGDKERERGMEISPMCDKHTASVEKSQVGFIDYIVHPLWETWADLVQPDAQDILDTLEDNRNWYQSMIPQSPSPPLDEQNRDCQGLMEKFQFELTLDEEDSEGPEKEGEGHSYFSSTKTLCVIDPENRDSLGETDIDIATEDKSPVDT
Sequence of Ubiquitin carboxyl-terminal hydrolase 1 (Homo sapiens) (O94782 whole entry, looked up): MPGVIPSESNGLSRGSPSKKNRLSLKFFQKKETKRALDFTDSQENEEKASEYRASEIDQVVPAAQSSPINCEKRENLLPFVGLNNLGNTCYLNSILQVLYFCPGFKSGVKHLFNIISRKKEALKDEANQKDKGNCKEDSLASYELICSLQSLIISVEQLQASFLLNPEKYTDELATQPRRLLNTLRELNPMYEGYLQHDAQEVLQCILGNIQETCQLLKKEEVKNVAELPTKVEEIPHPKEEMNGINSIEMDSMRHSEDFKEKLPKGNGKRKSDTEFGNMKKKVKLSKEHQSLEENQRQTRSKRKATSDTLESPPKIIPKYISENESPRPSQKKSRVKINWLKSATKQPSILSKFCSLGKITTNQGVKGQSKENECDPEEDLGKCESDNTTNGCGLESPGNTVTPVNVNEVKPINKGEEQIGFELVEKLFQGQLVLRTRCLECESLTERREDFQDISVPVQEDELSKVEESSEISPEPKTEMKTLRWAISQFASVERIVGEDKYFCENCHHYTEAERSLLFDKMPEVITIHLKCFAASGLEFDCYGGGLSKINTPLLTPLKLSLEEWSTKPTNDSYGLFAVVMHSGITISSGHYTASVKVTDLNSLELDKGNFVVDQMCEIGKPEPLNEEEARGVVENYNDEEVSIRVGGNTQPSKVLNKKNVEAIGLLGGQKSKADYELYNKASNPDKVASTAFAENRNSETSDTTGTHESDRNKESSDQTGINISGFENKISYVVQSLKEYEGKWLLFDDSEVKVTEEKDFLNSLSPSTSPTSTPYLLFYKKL
Sequence of Dual specificity protein kinase CLK4 (Homo sapiens) (Q9HAZ1 whole entry, looked up): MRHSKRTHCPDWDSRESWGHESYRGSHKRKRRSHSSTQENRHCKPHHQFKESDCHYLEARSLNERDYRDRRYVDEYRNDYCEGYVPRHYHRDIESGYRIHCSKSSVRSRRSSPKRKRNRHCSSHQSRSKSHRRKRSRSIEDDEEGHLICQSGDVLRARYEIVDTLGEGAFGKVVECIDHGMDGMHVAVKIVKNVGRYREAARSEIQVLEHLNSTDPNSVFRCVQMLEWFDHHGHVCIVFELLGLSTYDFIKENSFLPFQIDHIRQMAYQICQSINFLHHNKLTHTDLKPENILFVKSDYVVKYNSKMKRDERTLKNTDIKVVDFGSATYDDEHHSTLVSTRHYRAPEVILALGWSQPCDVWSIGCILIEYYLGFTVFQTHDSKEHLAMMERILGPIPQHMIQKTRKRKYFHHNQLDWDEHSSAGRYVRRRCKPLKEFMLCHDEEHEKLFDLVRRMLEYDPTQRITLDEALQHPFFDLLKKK
Sequence of Cytochrome P450 2C9 (Homo sapiens) (P11712 whole entry, looked up): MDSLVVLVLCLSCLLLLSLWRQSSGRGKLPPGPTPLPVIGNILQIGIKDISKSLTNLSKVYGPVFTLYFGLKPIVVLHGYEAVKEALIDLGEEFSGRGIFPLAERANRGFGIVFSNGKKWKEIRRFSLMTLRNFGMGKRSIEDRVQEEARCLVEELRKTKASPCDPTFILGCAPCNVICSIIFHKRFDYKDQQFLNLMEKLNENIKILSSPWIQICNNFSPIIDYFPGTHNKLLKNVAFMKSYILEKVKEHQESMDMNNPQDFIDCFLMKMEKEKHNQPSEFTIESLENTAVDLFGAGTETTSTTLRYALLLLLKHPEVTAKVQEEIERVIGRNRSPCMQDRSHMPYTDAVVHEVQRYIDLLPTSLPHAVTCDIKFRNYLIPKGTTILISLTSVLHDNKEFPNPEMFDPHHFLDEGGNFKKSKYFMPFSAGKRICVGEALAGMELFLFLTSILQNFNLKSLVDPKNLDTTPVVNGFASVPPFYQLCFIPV

Regarding `c1ccc(CNc2nc(-c3ccc4c(c3)OCO4)nc3ccccc23)cc1`, the Potency in [1] is over 11.4 µM; in [3] it was 0.501 µM (active); in [6], over 46 µM; in [7] it was over 46 µM. Besides, the activity change, negative = inhibition was -7.19% in test [2] and -23.9% in test [4]. In test [5], the activity, negative = inhibition was -13%. In addition, the Potency entry in [8], in test [9], in [10], in test [11] and in [12] was “inactive” each time. Further, in test [13], the result was inactive.

On to `COc1ccccc1CNc1cc(-c2ccccc2C(F)(F)F)ncn1`, for which the Potency in test [1] was over 11.4 µM; in [3], 15.8 µM (active); in test [7], over 46 µM; in test [17], 1 µM (active). Also, the activity change, negative = inhibition in [2] is -11.1%; in [4], -8.05%; in test [15], 8.84% [at 2.29 µM]. For the same compound, the activity, negative = inhibition in test [5] is 9.59%. Further, the Potency result in test [8], in [14], in [16], in test [10], in [11] and in test [12] was “inactive” each time. In test [13], the outcome was inactive.

With `COc1cccc(Nc2ncc3nc(-c4cccs4)c(=O)n(CCC#N)c3n2)c1`, the Potency was over 11.4 µM in [1]; 2.51 µM (active) in test [3]; over 9.22 µM in test [6]; over 46 µM in test [7]; 6.31 µM (active) in test [16]. Besides, the activity change, negative = inhibition in test [2] is -26.3%. Further, the Potency result in test [8], in [14], in test [9], in test [10], in [11] and in test [12] was “inactive” throughout. For the same compound, in [13], the result was inactive.

`c1cncc(-c2ccc3ncnc(NC4CCNCC4)c3c2)c1`: the Potency is over 11.4 µM in [1]; 12.6 µM (active) in [3]; over 46 µM in test [6]; over 46 µM in [7]; 14.1 µM (active) in test [10]; 12.6 µM (active) in test [11]. For the same compound, the activity change, negative = inhibition in test [2] is 5.15%; in [4], 13.2%. Further, in test [5], the activity, negative = inhibition is 3.6%. Also, the Potency entry in [8], in test [14], in test [9] and in test [12] was “inactive” in each case. In test [13], the outcome was inactive.

On to `Cc1nc2cnc(Nc3ccccc3)nc2n(CCc2ccccc2)c1=O`, for which the Potency is over 11.4 µM in test [1], 2.51 µM (active) in test [3], over 9.22 µM in test [6] and over 46 µM in test [7]. Further, the activity change, negative = inhibition in test [2] was -7.04%; in test [4], -9.65%. In addition, the activity, negative = inhibition in test [5] is -6.93%. Also, the Potency entry in test [8], in test [14], in test [10], in test [11] and in [12] was “inactive” throughout. In addition, the outcome in [13] was inactive.

For the compound `COc1ccc2[nH]cc(CCNc3ccnc(-c4ccccc4C(F)(F)F)n3)c2c1`, the Potency in test [1] is over 11.4 µM; in [3], 3.98 µM (active); in test [6], over 46 µM; in test [7], over 46 µM; in test [16], 2 µM (active). In addition, the results for the activity change, negative = inhibition in [2] and in test [4] were -10.2% and -1.93%, respectively. Moreover, in test [5], the activity, negative = inhibition is -14.8%. In addition, the Potency result in test [8], in [14], in test [9], in test [10] and in test [11] was “inactive” in each case. Further, in test [13], the outcome was inactive.

The values are drawn from PubChem BioAssay (NCATS).
